Experimental data: article PMC5540273 (PLoS ONE, 2017)

System: RPS6KA5(Kin.Dom.1-N-terminal)
Conditions: concentration: 1 μM,replicates: in singlicate; n = 1
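Also: KINOMEscan kinase panel screen.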

SMILES	%Inh [%]
Cc1ccn2nc(-c3ccc(F)cc3)c(-c3ccncc3)c2c1.Cl [GW457859]	44
CS(=O)c1ccc(-c2coc3ccc(-c4n[nH]c(=O)o4)cc23)cc1 (stereo not drawn)	13
C[C@@H](Oc1cc(-n2cnc3cc(-c4cnn(C)c4)ccc32)sc1C(N)=O)c1ccccc1Cl [GSK580432]	5
CN1CCN(CCCNc2nccc(-c3c(-c4ccc(F)cc4)nn4cc(C(N)=O)ccc34)n2)CC1 [GW622475]	19
C[C@@H](Oc1cc(-n2cnc3ccc(-c4ccncc4)cc32)sc1C(N)=O)c1ccccc1Cl [GSK483724]	25
CS(=O)(=O)c1cccc(CNc2nc(Nc3ccc4c(c3)[C@@H]3C[C@@H]4CNC3=O)ncc2C(F)(F)F)c1	0
COc1cc(Nc2nccc(N3CCC(NC(=O)c4cccc(C#N)c4)C3)n2)cc(OC)c1OC (stereo not drawn) [GSK1379751]	0
COc1cccc(OC)c1C(=O)Nc1cccc(-c2nn3ccccc3c2-c2ccnc(Nc3cccc(F)c3)n2)c1 [GSK361065]	0
O=C(NOCC1CC1)c1cc(Br)c(F)c(F)c1Nc1ccc(I)cc1Cl	0
CNC(=O)c1ccccc1Nc1nc(Nc2cccc(CS(C)(=O)=O)c2)ncc1C.O=CO [GSK1520489]	43
C[C@@H]1CNc2c(sc3ccc4nc(-c5ccc(O)cc5)ccc4c23)C(=O)N1	2
O=C(Nc1cccc(Oc2ccc3nccn3n2)c1)Nc1cccc(C(F)(F)F)c1	0
NC(=O)Nc1sc(-c2ccc(F)cc2)cc1C(N)=O [GW789449]	0
NC(=O)c1ccc(-c2cc3ncnc(SCC(=O)O)c3s2)cc1	7
Cc1n[nH]c2cc(Nc3ccnc(Nc4cccc(CN5CCOCC5)c4)n3)ccc12 [GW682569]	0
O=c1[nH]cc(-c2ccc(O)cc2)c2sc(-c3ccncc3)cc12 [GSK1033723]	4
COC(=O)Nc1nc2cc(Oc3ccc(NC(=O)Nc4cc(C(F)(F)F)ccc4Cl)cc3)ccc2[nH]1.Cl [GW697465]	14
O=C1NCCc2[nH]c(-c3ccncc3)cc21	0

SMILES	%Inh [%]
Cl.Cl.NC[C@H](CC1CCCCC1)NC(=O)c1ccc(-c2ccnc3[nH]ccc23)s1 [GSK1581428]	84
CC(=O)Nc1nc2cnc(Nc3cc(NC(=O)c4cccc(CC(C)(C)C#N)c4)ccc3C)nc2s1	13
O=C(Nc1ccc(Oc2ccc3nc(NC(=O)C4CC4)cn3n2)c(F)c1)c1cccn(-c2ccccc2)c1=O	0
CC(=O)Nc1ccc(-c2cc3ncnc(SCC(=O)O)c3s2)cc1	0
COC(=O)c1cccc(NC(=O)NC2CCN(c3ccnc(NCc4ccc(F)cc4)n3)CC2)c1 [GSK1379860]	7
COc1ccc(Nc2nccc(N3CCC(NC(=O)c4cccc(C#N)c4)C3)n2)cc1 (stereo not drawn) [GSK1379730]	5
Cn1ccc2ncnc(Oc3ccc(NC(=O)Nc4cncc(C(F)(F)F)c4)c(Cl)c3)c21	83
Cn1ccc2ncnc(Oc3ccc(NC(=O)Nc4cnn(C(C)(C)C)c4)c(Cl)c3)c21	32
COc1cccc(C2=C(Nc3cccc(Cl)c3)C(=O)NC2=O)c1 [SB-341556]	5
Cn1ccc2ncnc(Oc3ccc(NC(=O)Nc4cccc(C(F)(F)F)c4)c(F)c3)c21	0
CC(C(=O)NC1CCN(c2ccnc(Nc3ccc(F)cc3)n2)C1)c1ccc(Cl)cc1 (stereo not drawn) [GSK1379713]	0
O=C(NCC1CC1)c1ccc(-c2cc(C(=O)NC3CC3)ccc2F)cc1 [GW810445]	0
Cc1cccc2c(-c3ccncc3)c(-c3ccc(F)cc3)nn12.Cl [GW461487]	0
c1ccc(Oc2ccc(Nc3ccnc4ccc(-c5ccccn5)cc34)cc2)cc1 [GW407034]	3
O=C(Nc1ccccc1)c1cccc(Oc2ccc3nccn3n2)c1	0
Cc1ccc2c(-c3ccnc(Nc4ccc(C(F)(F)F)cc4)n3)cnn2n1 [GW819776]	0
CC(C)c1nc(-c2cccc(NS(=O)(=O)c3ccccc3)c2)c(-c2ccnc(Nc3ccc4c(c3)CN(C)CC4)n2)s1 [GSK1649598]	4
CN(c1ccccc1CNc1nc(Nc2ccc3c(c2)CC(=O)N3)ncc1C(F)(F)F)S(C)(=O)=O	71

System: RPS6KA5(Kin.Dom.2-C-terminal)
Conditions: concentration: 1 μM,replicates: in singlicate; n = 1

SMILES	%Inh [%]
Cc1ccn2nc(-c3ccc(F)cc3)c(-c3ccncc3)c2c1.Cl [GW457859]	27
CS(=O)c1ccc(-c2coc3ccc(-c4n[nH]c(=O)o4)cc23)cc1 (stereo not drawn)	14
C[C@@H](Oc1cc(-n2cnc3cc(-c4cnn(C)c4)ccc32)sc1C(N)=O)c1ccccc1Cl [GSK580432]	6
CN1CCN(CCCNc2nccc(-c3c(-c4ccc(F)cc4)nn4cc(C(N)=O)ccc34)n2)CC1 [GW622475]	14
C[C@@H](Oc1cc(-n2cnc3ccc(-c4ccncc4)cc32)sc1C(N)=O)c1ccccc1Cl [GSK483724]	5
CS(=O)(=O)c1cccc(CNc2nc(Nc3ccc4c(c3)[C@@H]3C[C@@H]4CNC3=O)ncc2C(F)(F)F)c1	46
COc1cc(Nc2nccc(N3CCC(NC(=O)c4cccc(C#N)c4)C3)n2)cc(OC)c1OC (stereo not drawn) [GSK1379751]	34
COc1cccc(OC)c1C(=O)Nc1cccc(-c2nn3ccccc3c2-c2ccnc(Nc3cccc(F)c3)n2)c1 [GSK361065]	0
O=C(NOCC1CC1)c1cc(Br)c(F)c(F)c1Nc1ccc(I)cc1Cl	9
CNC(=O)c1ccccc1Nc1nc(Nc2cccc(CS(C)(=O)=O)c2)ncc1C.O=CO [GSK1520489]	0
C[C@@H]1CNc2c(sc3ccc4nc(-c5ccc(O)cc5)ccc4c23)C(=O)N1	17
O=C(Nc1cccc(Oc2ccc3nccn3n2)c1)Nc1cccc(C(F)(F)F)c1	0
NC(=O)Nc1sc(-c2ccc(F)cc2)cc1C(N)=O [GW789449]	0
NC(=O)c1ccc(-c2cc3ncnc(SCC(=O)O)c3s2)cc1	0
Cc1n[nH]c2cc(Nc3ccnc(Nc4cccc(CN5CCOCC5)c4)n3)ccc12 [GW682569]	21
O=c1[nH]cc(-c2ccc(O)cc2)c2sc(-c3ccncc3)cc12 [GSK1033723]	21
COC(=O)Nc1nc2cc(Oc3ccc(NC(=O)Nc4cc(C(F)(F)F)ccc4Cl)cc3)ccc2[nH]1.Cl [GW697465]	0
O=C1NCCc2[nH]c(-c3ccncc3)cc21	58

SMILES	%Inh [%]
Cl.Cl.NC[C@H](CC1CCCCC1)NC(=O)c1ccc(-c2ccnc3[nH]ccc23)s1 [GSK1581428]	67
CC(=O)Nc1nc2cnc(Nc3cc(NC(=O)c4cccc(CC(C)(C)C#N)c4)ccc3C)nc2s1	0
O=C(Nc1ccc(Oc2ccc3nc(NC(=O)C4CC4)cn3n2)c(F)c1)c1cccn(-c2ccccc2)c1=O	9
CC(=O)Nc1ccc(-c2cc3ncnc(SCC(=O)O)c3s2)cc1	15
COC(=O)c1cccc(NC(=O)NC2CCN(c3ccnc(NCc4ccc(F)cc4)n3)CC2)c1 [GSK1379860]	0
COc1ccc(Nc2nccc(N3CCC(NC(=O)c4cccc(C#N)c4)C3)n2)cc1 (stereo not drawn) [GSK1379730]	0
Cn1ccc2ncnc(Oc3ccc(NC(=O)Nc4cncc(C(F)(F)F)c4)c(Cl)c3)c21	6
Cn1ccc2ncnc(Oc3ccc(NC(=O)Nc4cnn(C(C)(C)C)c4)c(Cl)c3)c21	0
COc1cccc(C2=C(Nc3cccc(Cl)c3)C(=O)NC2=O)c1 [SB-341556]	0
Cn1ccc2ncnc(Oc3ccc(NC(=O)Nc4cccc(C(F)(F)F)c4)c(F)c3)c21	19
CC(C(=O)NC1CCN(c2ccnc(Nc3ccc(F)cc3)n2)C1)c1ccc(Cl)cc1 (stereo not drawn) [GSK1379713]	0
O=C(NCC1CC1)c1ccc(-c2cc(C(=O)NC3CC3)ccc2F)cc1 [GW810445]	7
Cc1cccc2c(-c3ccncc3)c(-c3ccc(F)cc3)nn12.Cl [GW461487]	6
c1ccc(Oc2ccc(Nc3ccnc4ccc(-c5ccccn5)cc34)cc2)cc1 [GW407034]	0
O=C(Nc1ccccc1)c1cccc(Oc2ccc3nccn3n2)c1	16
Cc1ccc2c(-c3ccnc(Nc4ccc(C(F)(F)F)cc4)n3)cnn2n1 [GW819776]	0
CC(C)c1nc(-c2cccc(NS(=O)(=O)c3ccccc3)c2)c(-c2ccnc(Nc3ccc4c(c3)CN(C)CC4)n2)s1 [GSK1649598]	0
CN(c1ccccc1CNc1nc(Nc2ccc3c(c2)CC(=O)N3)ncc1C(F)(F)F)S(C)(=O)=O	14
